Source: PubChem (National Center for Advancing Translational Sciences (NCATS))
rTrxR1 inhibitor = rat TrxR1 inhibition; O89049; recombinant rTrxR1, NADPH fluorescence consumption, selenite substrate; Potency, µM (top dose mostly 114 µM), hits mostly inhibitors; hit rate 1% among 390,000; further: nearly all actives have a fitted effect of over 65% in size
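Rat TrxR1 (90 nM in the dispensed reagent) was pre-reduced with 400 uM NADPH for 5 min at room temperature, then incubated with compound for 15 min. After 400 uM selenite was added, NADPH fluorescence (Ex 340/Em 450 nm) was followed for 8 min.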
KAT2A inh = blocks human GCN5L2 histone acetyltransferase; Q92830; GCN5L2 HAT assay, ThioGlo1 CoA-SH fluorescence; hit rate 0.21% among 390,000; Potency, µM (highest dose often 58.9 µM), actives largely listed as inhibitors
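Preincubate 20nM GCN5L2 with compound 15 min, RT → add 50uM ThioGlo1 + 75uM H3(1-25) + 70uM acetyl-CoA → read fluorescence 0 and 20 min. Primary qHTS; fluorescent artifacts likely.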
VDR inhibitor = vitamin D3 receptor (human) inhibition; P11473; VDR-SRC2-3 peptide fluorescence polarization, 2 h; Potency, µM, usual class: inhibitors; hit rate 0.93% among 400,000; AID 504847
Target sequence (P11473 whole entry, looked up): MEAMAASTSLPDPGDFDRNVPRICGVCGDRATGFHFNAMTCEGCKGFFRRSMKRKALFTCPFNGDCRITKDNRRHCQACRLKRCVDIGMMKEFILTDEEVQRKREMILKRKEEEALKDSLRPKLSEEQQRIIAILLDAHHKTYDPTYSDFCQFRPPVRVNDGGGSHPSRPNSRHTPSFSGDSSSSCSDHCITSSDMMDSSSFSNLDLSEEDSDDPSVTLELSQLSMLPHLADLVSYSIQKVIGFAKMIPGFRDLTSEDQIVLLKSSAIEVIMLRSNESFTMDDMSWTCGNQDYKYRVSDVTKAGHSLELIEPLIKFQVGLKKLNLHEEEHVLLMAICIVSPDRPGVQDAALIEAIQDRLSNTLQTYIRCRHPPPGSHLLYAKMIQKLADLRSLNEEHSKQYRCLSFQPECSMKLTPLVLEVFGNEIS
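Fluorescence polarization assay of small-molecule disruption of VDR binding to coregulator peptide SRC2-3. Compounds and controls pin-transferred, then read after 2 h incubation at ambient room temperature.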
TrxR1 substrate = substrates of rat thioredoxin reductase 1; O89049; purified TrxR1 substrate turnover, NADPH consumption readout; Potency, µM (top dose mostly 114 µM); hit rate 0.01% among 390,000; AID 588456; further: nearly all actives have a fitted effect of over 50% in size
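Rat TrxR1, dispensed at 90 nM, was prereduced with 400 uM NADPH (final) for 5 min at ~22 deg C, then incubated with compound 15 min before 400 uM selenite. A first-read NADPH fluorescence drop versus no-compound background flagged substrates.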
GLS inh = inhibitors of human glutaminase (GLS). Potency, µM (highest dose often 45.5 µM), usual class: inhibitors. hit rate 0.21% among 410,000. GLS enzymatic activity, qHTS titration. O94925
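Enzyme dispensed in phosphate buffer (45 mM, pH 8.2, 0.02% Tween-20), compounds pinned in, then 1 mM L-glutamine solution and the glutamate oxidase–HRP–Amplex Red mix added; fluorescence read immediately and again after 30 min at room temperature.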
Sfp inh = Sfp phosphopantetheinyl transferase inhibition; Biochemical Sfp PPTase activity, qHTS; Potency, µM, hits mostly inhibitors; hit rate 3.5% among 310,000; AID 1490;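 further: the enzyme is Sfp with the accession as filed and its product quenches rhodamine fluorescence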
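After 15 min at room temperature with compound, 15 nM Sfp received 5 uM rhodamine-CoA plus 12.5 uM BHQ-2-ybbR (50 mM Hepes pH 7.6, 10 mM MgCl2). Rate came from the fluorescence difference over 30 min, ex 525/em 598 nm.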
A number is an active result; . = inactive; ? = inconclusive; / = not tested or not shown; ! = not confirmed by another sample; [ ] = dose if it differs, or a comment. Most compounds without a hit are left out; they make up all but 3.8% or so of the library. The call rests on the fitted dose curve; in most records, active means well fitted curve in the direction sought with a large enough effect; inconclusive means small, poorly fitted or top-dose-only effect, or another doubt; inactive means no such curve, though single readings can be large; an effect the other way counts as inactive or inconclusive.

SMILES	rTrxR1 inhibitor	KAT2A inh	VDR inhibitor	TrxR1 substrate	GLS inh	Sfp inh
CCCCN(C(=O)Cn1nnc2ccccc21)C(C(=O)NCc1ccco1)c1ccncc1 (configuration not stated)	.	.	.	.	.	50µM
Cc1ccccc1Oc1cc(-n2ncc(Cl)c(Cl)c2=O)ncn1	0.79µM	.	?	.	.	.
Nc1nc(-c2cccnc2)nn1C(=O)CCc1ccccc1	.	/	.	.	.	/
Cc1cc(=O)[nH]c(N/N=C/C2=C(N3CCOCC3)C(=C\c3ccc(Cl)cc3)/CC2)n1	.	.	89.1µM	.	.	39.8µM
Cc1cc(C)c(S(=O)(=O)N2CCN(C(=O)N(C)C)CC2)c(C)c1	.	?	.	.	.	7.1µM
CN(C)C(=O)c1ccc(-c2ccc3ncnc(Nc4ccccc4)c3c2)cc1	/	.	.	/	/	.
O=C(O)c1cc(=O)c2cccc(O)c2[nH]1	.	.	.	.[0.457 µM]	/	79µM!
CC(=O)Nc1sc(N/N=C\c2ccco2)nc1-c1cccs1	?	.	?	.	.	18µM
C=CCn1c(SCCN2C(=O)c3ccccc3C2=O)nc2scc(-c3ccc(F)cc3)c2c1=O	.	/	.	.	.	/
Cc1ccc(S(=O)(=O)NCc2ccccc2)cc1C(=O)NC1CCC(C)CC1 (configuration not stated)	.	.	.	.	.	.
COc1ccc(/C=C2/CCCC(CN(C)C)C2=O)cc1 (configuration not stated)	?	/	?	.	.	/
CCOC(=O)C1=C(N)Oc2ccc3ccccc3c2C1c1ccc(O)cc1 (configuration not stated)	.	.	.	.	.	.
O=C1N/C(=C/c2cccn2-c2ccc(F)cc2)C(=O)N1Cc1ccccc1F	.	.	.	.	.	.
COc1cc(C(=O)NNc2nc3cc4c(cc3s2)OCO4)cc(OC)c1OC	.	.	.	.	.	20µM
Cc1ccc(-n2c(CCC(=O)O)ccc2-c2cccs2)cc1Cl	50µM	.	?	.	.	/
Cc1ccc(S(=O)(=O)Nn2c(C)ccc2C)cc1	.	.	.	.	.	56.2µM
NNC(=O)c1sc2nc(N3CCOCC3)c3c(c2c1N)CCCC3	.	.	.	.	.	.
CN1Cc2c(N3CCOCC3)nc3sc(C#N)c(N)c3c2CC1(C)C	.	.	.	.	.	.
CCN1c2ccc(S(=O)(=O)N3CCOCC3)cc2N(Cc2ccc(OC)cc2)C1C (configuration not stated)	.	.	.	.	.	.
COCCNc1ccc([N+](=O)[O-])cc1C(=O)NC1CCCc2ccccc21 (configuration not stated)	.	.	.	.	.	.
Cc1ccc(C(=O)Nc2nc3ccccc3c(=O)s2)cc1	.	.	?	.	.	56µM
O=C(O)c1ccccc1C(=O)OCCc1cc2ccccc2c(=O)o1	.	.	.	.	.	/
O=C(C1CCCCC1)N1CCCC(c2nc3c(nnn3Cc3ccccc3)c(=O)[nH]2)C1 (configuration not stated)	.	.	.	.	.	.
CCOC(=O)C(=CNc1ccc(-c2ccco2)c(Cl)c1)C(=O)OCC	.	.	.	.	.	28µM
CCN(CC)C(=O)C(C)N(C#N)c1nc(Cl)nc(N(C)C)n1 (configuration not stated)	.	.	.	.	.	.
SMILES	rTrxR1 inhibitor	KAT2A inh	VDR inhibitor	TrxR1 substrate	GLS inh	Sfp inh
CC(=O)Nc1ccc(NC(=O)c2nc(S(=O)(=O)Cc3cccc(C)c3)ncc2Cl)cc1	10µM	.	?	.	.	.
c1ccc(C2CSc3ccccc3N2)cc1 (configuration not stated)	.	.	?	.	.	56.2µM
COc1ccccc1Nc1ccc2c(O)cc(S(=O)(=O)O)cc2c1	?	/	?	.	2.24µM	/
O=C(NCc1ccco1)C1CC(=O)N(c2ccc(Cl)cc2)C1 (configuration not stated)	?	.	.	.	.	.
COc1ccc2[nH]c(=O)c(NC(N)=S)nc2c1	.	.	.	.	.	35.5µM
CCCNS(=O)(=O)c1ccc(Oc2ncc(C(F)(F)F)cc2Cl)cc1	.	.	.	.	.	?
O=C(/C=C/c1ccccc1)/C=C/c1ccccc1	56µM	.	13µM	.	.	.
O=C(CN1CCN(c2ccccn2)CC1)Nc1ccccc1Br	.	.	.	.	.	.
C[C@@H]1NC(=O)[C@H](CC(N)=O)NC(=O)c2cc([N+](=O)[O-])cc(I)c2OCC[C@@H](C(=O)NC(CC(=O)O)C(N)=O)NC1=O (some centres not stated)	.	.	.	.	?	.
O=C(NCCCCCNC(=O)c1ccccn1)c1ccccn1	.	.	.	.	.	.
CCOc1ccc2nc3ccc4[nH]onc4c3c2c1	.	/	.	.	.	/
CCC(C)/C=C/C1=CC2=C(Cl)C(=O)C3(C)OC(=O)C(C(=O)C(C)C(C)O)C3C2=CO1 (configuration not stated)	.	.	.	.	.	32µM
CC1CCc2c(sc(Nc3nc4c(F)cccc4s3)c2C(N)=O)C1 (configuration not stated)	?	.	.	.	.	25µM
Cc1nc2ccccc2c(=O)n1/N=C/c1ccc(O)c(O)c1O	.	.	.	.	?	7.08µM
CCNC(=O)CCSc1nc(C)cc(C)n1	.	.	.	.	.	31.6µM
Cc1cccc(NC(=S)NCCO)c1C	.	.	.	.	.	.
O=C(CCC(=O)Nc1ccc(F)cc1)N/N=C/c1ccc(F)cc1	.	.	.	.	.	.
O=C(N/N=C/c1ccc(O)c(O)c1)c1cccc(S(=O)(=O)N2CCCCC2)c1	.	.	.	.	7.08µM	.
Cc1ccc2c(c1C)-c1c(ccc(C)c1C)C(=O)C2=O	?	/	?	45µM	.	/
CC(=O)N1CCc2c(sc(NC(=O)C3CCCN3S(=O)(=O)c3cccs3)c2C#N)C1 (configuration not stated)	.	.	.	.	.	/
CCOC(=O)C1C(=O)NC(SCC(N)=O)=C(C#N)C1c1ccccc1OCC (configuration not stated)	.	.	.	.	.	15.8µM
COc1cc(CNc2ccc(N3CCCC3)cc2)cc(Cl)c1OC	?	.	5.6µM	.	?	14µM
O=c1c(-c2ccccc2)coc2cc(O)cc(O)c12	/	28µM	28µM	/	/	.
Fc1cc2[nH]c(=S)[nH]c2cc1Cl	?	?	.	.	.	.
O=C(O)CC1S/C(=N/N=C/c2ccc(-c3ccccc3[N+](=O)[O-])o2)NC1=O (configuration not stated)	?	.	79.4µM	?	.	22.4µM
CCN(CC)c1ccc(/C=C2\CCC(/C=N/NC(=O)c3ccc(=O)n(C)c3)=C2N2CCOCC2)cc1	.	.	.	.	7.1µM	.
O=C(O)/C=C/C(=O)Nc1ccc(Cl)cc1C(=O)c1ccccc1	.	.	.	.	.	79.4µM
CCOC(=O)CNc1ncnc2c1nnn2C	.	.	.	.	.	/
CN(CC(=O)Nc1ccc(N2CCOCC2)cc1)C(=O)c1ccc(O)c(Cl)c1	.	.	.	.	.	.
